Measurements from PMC4336329 (PLoS ONE, 2015).
The campaign covered roughly 310,000 compounds. About 14,000 (4.5%) showed an effect of 50% or more. The effect is printed as a negative number. This is one part of a sample in which strong results are shown more often than they occur.

These molecules were tested against human ether-à-go-go-related gene (hERG) potassium channel (human, UniProt Q12809) (assay: primary screen, population patch clamp on CHO cells stably expressing hERG; higher = less effect of the substance).
Sequence of human ether-à-go-go-related gene (hERG) potassium channel (Q12809 whole entry, looked up): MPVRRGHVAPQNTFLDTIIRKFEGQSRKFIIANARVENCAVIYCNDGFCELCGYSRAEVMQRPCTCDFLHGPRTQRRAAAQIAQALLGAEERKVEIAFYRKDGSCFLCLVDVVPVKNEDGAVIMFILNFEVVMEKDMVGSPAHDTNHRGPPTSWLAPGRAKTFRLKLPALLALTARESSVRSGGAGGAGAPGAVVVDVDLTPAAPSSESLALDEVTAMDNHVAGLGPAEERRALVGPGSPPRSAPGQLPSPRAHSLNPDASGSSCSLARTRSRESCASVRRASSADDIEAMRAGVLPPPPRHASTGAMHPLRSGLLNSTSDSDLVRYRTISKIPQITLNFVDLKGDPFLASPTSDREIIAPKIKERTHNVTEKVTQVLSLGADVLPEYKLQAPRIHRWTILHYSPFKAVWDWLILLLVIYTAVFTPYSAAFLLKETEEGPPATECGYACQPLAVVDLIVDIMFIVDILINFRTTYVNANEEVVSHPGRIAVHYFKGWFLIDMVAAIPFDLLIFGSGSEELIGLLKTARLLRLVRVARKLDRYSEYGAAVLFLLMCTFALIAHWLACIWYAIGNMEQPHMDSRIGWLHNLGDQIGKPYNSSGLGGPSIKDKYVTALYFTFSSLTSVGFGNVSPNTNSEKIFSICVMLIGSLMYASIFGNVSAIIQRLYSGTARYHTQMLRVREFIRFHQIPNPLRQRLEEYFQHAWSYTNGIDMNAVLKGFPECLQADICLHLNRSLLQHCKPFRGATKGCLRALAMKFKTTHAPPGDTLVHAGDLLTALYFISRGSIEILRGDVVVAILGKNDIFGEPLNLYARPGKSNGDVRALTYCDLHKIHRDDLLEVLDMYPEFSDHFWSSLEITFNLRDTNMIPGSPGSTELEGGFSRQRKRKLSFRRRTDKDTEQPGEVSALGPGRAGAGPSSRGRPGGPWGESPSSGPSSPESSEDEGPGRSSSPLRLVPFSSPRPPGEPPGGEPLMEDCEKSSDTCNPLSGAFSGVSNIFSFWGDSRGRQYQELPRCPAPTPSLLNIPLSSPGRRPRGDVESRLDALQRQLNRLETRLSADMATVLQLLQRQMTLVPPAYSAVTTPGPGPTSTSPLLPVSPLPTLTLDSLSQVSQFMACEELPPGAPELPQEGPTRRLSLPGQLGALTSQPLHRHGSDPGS
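Note: peak tail current of the secondary pulse compared with the same well before compound.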

| SMILES | hERG current change (%, negative = inhibition) at 10uM [%] |
| --- | --- |
| O=C(O)c1cc(-c2ccccc2)nc(-c2ccccc2)c1 | 22.5 |
| Cc1ccc(C(C)C)c(OCCN2CCc3ccccc3C2)c1.Cl | 14.5 |
| CC(NC(=O)C(=O)NCCN1CCN(C(=O)c2ccc([N+](=O)[O-])cc2)CC1)c1ccccc1 (stereo not shown) | -75.1 |
| CCN(c1ccccc1)S(=O)(=O)c1ccc(Oc2ccc(C(C)=O)cc2OC)nc1 | -26.2 |
| O=C(NC(=S)NC1CCCCC1)c1ccccc1 | 1.5 |
| COc1ccc(NC(=O)c2ccccc2Oc2ccccc2)c(OC)c1 | 1.42 |
| COc1cccc2c(=O)cc(C)n(CC(=O)Nc3cccc(C)c3)c12 | -59.4 |
| Cn1c(COc2cccc3cccnc23)nnc1SCC(=O)O | 9.13 |
| Cc1cc(C)n(-c2nc(Nc3ccccc3)nc(-n3nc(C)cc3C)n2)n1 | 15.6 |
| O=C(Cn1c(=O)c2sccc2n(Cc2ccc([N+](=O)[O-])cc2)c1=O)NCCc1ccccc1 | -49 |
| Fc1ccc(CN2CCN(c3ncnc4scc(-c5ccccc5)c34)CC2)cc1 | -39.9 |
| COc1ccc(OC)c(NC(=O)CSc2nnc(-c3ccco3)o2)c1 | -15.7 |
| O=C(NCc1csc(-c2ccccc2)n1)c1ccco1 | -40 |
| c1ccc(-c2nnc(SCc3nc4ccccc4[nH]3)n2Cc2ccco2)cc1 | -22.4 |
| CCOC(=O)c1cc(S(=O)(=O)N(C)Cc2ccccc2)cn1C | -11.7 |
| Cc1ccc(Cn2c(C(C)Nc3nc(-c4ccc(Cl)c([N+](=O)[O-])c4)cs3)nc3cc(C(F)(F)F)ccc32)cc1 (stereo not shown) | 5.46 |
| CCN(CC(=O)Nc1c(F)cccc1F)C(=O)c1ccc(N2C(=O)c3ccccc3C2=O)cc1 | 1.38 |
| Cc1ccc(-c2nc(CS(=O)(=O)CC(=O)NCc3cccc(F)c3)c(C)o2)cc1 | 9.53 |
| COCCN(Cc1ccccc1)C(=O)c1cccc(S(=O)(=O)N2CCN(c3ccccc3)CC2)c1 | -52.8 |
| CCCc1[nH]nc2c1C(c1ccc(OC)c(Cn3nnc4ccccc43)c1)C(C#N)=C(N)O2 (stereo not shown) | -29.1 |
| CCn1cc(C2N3CC4(C)CN2CC(C)(C3)C4=O)c2ccccc21 (stereo not shown) | 7.47 |
| CCN(CC)CCNC(=O)c1sc2nc(-c3ccccc3)cn2c1C | -67.4 |

| SMILES | hERG current change (%, negative = inhibition) at 10uM [%] |
| --- | --- |
| CCn1cc(C(=O)NCc2ccc3c(c2)OCO3)c(=O)c2cc(F)c(N3CCN(C)CC3)cc21 | -37.2 |
| Cc1nc2ncnn2c(Nc2ccc3c(c2)OCCO3)c1C | 0.223 |
| COc1ccc(-n2ncc3c2CC(C)(C)CC3NC(=O)CSc2ccccn2)cc1 (stereo not shown) | -68 |
| OC(COC(c1ccccc1)c1ccccc1)CN1CCN(c2cccc(Cl)c2)CC1 (stereo not shown) | 6.16 |
| Cc1cccn2c(=O)c3cc(C(=O)NC(C)C)c(=N)n(Cc4ccncc4)c3nc12 | -72.4 |
| Nc1c(C(=O)NC2CCCC2)c2nc3ccccc3nc2n1CC1CCCO1 (stereo not shown) | -4.67 |
| C=CCn1c(COc2ccc(Cl)cc2)nnc1SCC(=O)NCC(=O)OCC | -31.4 |
| O=C1c2ccccc2C2NC(=O)C3(CCCCC3)N12 (stereo not shown) | 7.54 |
| COc1ccc(N(CC(=O)Nc2cc(OC)c(OC)cc2C(=O)O)S(=O)(=O)c2c(C)noc2C)cc1 | 15.9 |
| Cc1nn(-c2ccc(F)cc2)c(Cl)c1/C=C/C(=O)OCC(=O)Nc1ccc(F)cc1F | 15.5 |
| O=C(CN(Cc1ccccc1)S(=O)(=O)c1ccccc1)N/N=C/c1ccc2c(c1)OCO2 | 8.28 |
| COC(=O)c1ccc(COc2ccccc2/C=C/C(=O)c2ccc(OCC(=O)O)cc2)cc1 | 3.76 |
| CCOC(=O)N1CCN(C(=O)C2CCCN(c3ncnc4c3nc3n4CCCCC3)C2)CC1 (stereo not shown) | -22.9 |
| CCCc1nc2c(c(=O)c3ccccc3n2C)c(=O)n1C1CCCCCC1 | -10.1 |
| O=C(c1cc(-c2ccc(Cl)cc2)on1)N1CCOCC1 | -0.136 |
| CCN(CC(=O)Nc1ccc(OC)cc1)CC(=O)Nc1ccc(Cl)cc1F | -6.34 |
| COc1ccc(S(=O)(=O)N2CCC(C)CC2)cc1N(C)S(=O)(=O)c1ccccc1 | -2.12 |
| COc1ccc(-c2cc(=O)oc3cc(OC(C)C(=O)Nc4ccc(CN5CCOCC5)cc4)ccc23)cc1 (stereo not shown) | -0.104 |
| COc1ccc(Nc2nc(N)nc(CN3CCOCC3)n2)cc1 | -5.46 |
| O=C(Oc1ccc(N(C(=O)c2ccncc2)S(=O)(=O)c2cccs2)cc1)c1ccncc1 | 3.77 |
| O=C1CC(C(=O)N2CCCc3ccccc32)CN1c1ccc(F)cc1 (stereo not shown) | -22.2 |
